KCNH2 WT inh = qHTS for Inhibitors of KCHN2 3.1: Wildtype qHTS | Voltage-gated inwardly rectifying potassium channel KCNH2 (Homo sapiens), Q12809 | AID 720551, 2013 | 0.37% of 340,000 active | U2OS, BacMam KCNH2, thallium flux FluxOr; hits give low values | activity change, % at 1.84 µM;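 active means maximum activity change below -70%; inconclusive means maximum activity change between -70% and -50%; inactive means maximum activity change above -50%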; further: on the % scale 0 is the no-effect control and ±100 the full control effect
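U2OS cells were transduced with wild-type KCNH2 virus (2.03 x 10^8 / mL) for 4 h at room temperature, then cultured overnight at 37 C. Thallium flux was read with FluxOr dye. Rate constants were normalized to DMSO controls.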
TRPV1 potentiator = HTS Assay for Compounds that Act as Potentiators of the Vanilloid Receptor 1. TRPV1-expressing cells, Fluo-8 calcium influx, capsaicin EC20 potentiation. potentiation, % at 8.33 µM. 0.02% of 320,000 active. Transient receptor potential cation channel subfamily V member 1 (Homo sapiens), Q8NER1. AID 540277, 2011; in the data active means potentiation above about 80%; inconclusive means between about 30% and that limit; further: 0% is about no effect
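Fluo-8 calcium influx in TRPV1-expressing cells, kinetic read (ex 480/em 520 nm). Compound added and read 3 min for agonist activity, followed by capsaicin at EC20 final and 2 min further read for enhancement.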
TRPV1 agonist = HTS Assay for Compounds that Act as Agonists of the Vanilloid Receptor 1. TRPV1-expressing cells, Fluo-8 calcium influx, agonist mode. activation, % at 8.33 µM. 0.19% of 320,000 active. Transient receptor potential cation channel subfamily V member 1 (Homo sapiens), Q8NER1; in the data active means activation above about 80%; inconclusive means between about 30% and that limit; further: 0% is about no effect
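Fluo-8 calcium influx in TRPV1-expressing cells, kinetic read (ex 480/em 520 nm). Compound added and read 3 min for agonist activity, followed by capsaicin at EC20 final and 2 min further read for enhancement.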
KCNH2 3.1 inh = qHTS for Inhibitors of KCHN2 3.1: Mutant qHTS; U2OS KCNH2 3.1, thallium flux FluxOr; hits give low values; AID 720553, 2013; Potassium voltage-gated channel subfamily H member 2, brain isoform KCNH2 3.1 (human); 0.95% of 340,000 active; activity change, % (tested at about 1.8 µM);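 active means maximum activity change below -70%; inconclusive means maximum activity change from -70% to -50%; inactive means maximum activity change above -50%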;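 further: thallium influx rate constant from kinetic fluorescence after stimulation buffer; on the % scale 0 is the no-effect control and ±100 the full control effect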
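Channel expression came from 3.1 mutant virus (1.77 x 10^8 /mL) applied to suspended U2OS cells for 4 h. Flux was tracked with FluxOr dye plus Red40 quencher, and kinetic rate constants normalized to controls.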
Numbers without * were called inactive. In the library only some 1.3% were active in any assay of this set; here they are far more common.

How did COCCOC(=O)C1=C(C)NC(=O)NC1c1cccs1 (stereo unspecified) do in these assays?
KCNH2 WT inh: 11.3; TRPV1 potentiator: inconclusive; TRPV1 agonist: -0.4; KCNH2 3.1 inh: 0.4

Results for Cc1ccc(C(=O)N/C(=C/c2ccco2)C(=O)NCCCn2ccnc2)cc1 ?
KCNH2 WT inh: inconclusive; TRPV1 potentiator: 10.8; TRPV1 agonist: -1.6; KCNH2 3.1 inh: -92.6*

How did COc1cccc(NC(=O)C2CCC(CNC(=O)[C@@H]3Cc4ccccc4CN3)CC2)c1 (stereo partly specified) do in these assays?
KCNH2 WT inh: 28.0; TRPV1 potentiator: 5.8; TRPV1 agonist: 1.6; KCNH2 3.1 inh: -1.7

How did C=CCN(c1ccccc1)S(=O)(=O)c1cccc(C(=O)NCc2ccco2)c1 do in these assays?
KCNH2 WT inh: -241.4*; KCNH2 3.1 inh: -172.5*

Results for COc1cccc(CC2(CO)CCCN(Cc3[nH]c4ccc(C)cc4c3C)C2)c1 (stereo unspecified) ?
KCNH2 WT inh: -88.9*; TRPV1 potentiator: 7.5; TRPV1 agonist: 1.7; KCNH2 3.1 inh: -99.2*

Results for CC(C)NC(=S)N1CCCN(c2ncccc2[N+](=O)[O-])CC1 ?
KCNH2 WT inh: 1.0; TRPV1 potentiator: 4.9; TRPV1 agonist: -1.3; KCNH2 3.1 inh: 4.2

Results for CCOC(=O)[C@H]1[C@H]2COc3ccc(C)cc3[C@@H]2N2C(=O)c3cc(F)c(F)cc3NC(=O)[C@@]12C ?
KCNH2 WT inh: -0.2; TRPV1 potentiator: 4.7; TRPV1 agonist: 80.8*; KCNH2 3.1 inh: -14.1

How did CSc1ccccc1C(=O)N1CCN(S(=O)(=O)c2sc(C(=O)O)c(C)c2C(=O)O)CC1 do in these assays?
KCNH2 WT inh: -30.9; TRPV1 potentiator: 4.7; TRPV1 agonist: -4.7; KCNH2 3.1 inh: -11.8

Results for CCOC(=O)C1(C)C(=O)CC2c3nc4ccccc4cc3CN2C1=O (stereo unspecified) ?
KCNH2 WT inh: -7.9; KCNH2 3.1 inh: -1.1

What do the screens show for `O=C(C1=C[C@H](C2CC2)C[C@H](OCCCCO)O1)N1CCOCC1`?
KCNH2 WT inh: -88.6*; TRPV1 potentiator: 17.4; TRPV1 agonist: 0.3; KCNH2 3.1 inh: -24.1

How did Cc1ccc(N(CC(O)CN2CCCC2)S(=O)(=O)c2ccc(C)cc2)cc1 (stereo unspecified) do in these assays?
KCNH2 WT inh: -47.5; TRPV1 potentiator: 4.1; TRPV1 agonist: 0.1; KCNH2 3.1 inh: -104.5*

What do the screens show for `O=C(Nc1ccccc1C(=O)O)c1ccc(NC(=O)C2CCCCC2)cc1`?
KCNH2 WT inh: -2.8; TRPV1 potentiator: 6.8; TRPV1 agonist: 1.9

How did CC(C)C[C@@H](NC(=O)C1CCC(CNC(=O)[C@@H]2CCCN2C(=O)OC(C)(C)C)CC1)C(=O)O (stereo partly specified) do in these assays?
KCNH2 WT inh: -16.3; TRPV1 potentiator: -3.6; TRPV1 agonist: -1.3; KCNH2 3.1 inh: 3.2

How did CN1C[C@@H]2C(c3ccc(Cl)nc3)C3(c4ccc(C#N)cc4)CC2(C3)[C@H]1c1ccccc1 (stereo partly specified) do in these assays?
KCNH2 WT inh: 8.1; TRPV1 potentiator: -18.7; TRPV1 agonist: 4.0; KCNH2 3.1 inh: -76.6*

How did CC12CN3CC(C)(CN(C1)C3c1ccccc1Cl)C2O (stereo unspecified) do in these assays?
KCNH2 WT inh: -2.4; TRPV1 potentiator: inconclusive; TRPV1 agonist: 1.0; KCNH2 3.1 inh: -8.4

How did CCCCCCCCCCOC(=O)Cn1c(COc2ccccc2C)[n+](C)c2ccccc21 do in these assays?
KCNH2 WT inh: inconclusive; TRPV1 potentiator: 8.1; TRPV1 agonist: 4.3; KCNH2 3.1 inh: -81.2*

Results for CCOC(=O)[C@H]1[C@H]2COc3ccc(OC)cc3[C@@H]2N2C(=O)c3cc(F)c(F)cc3NC(=O)[C@@]12C ?
KCNH2 WT inh: -5.5; TRPV1 potentiator: inconclusive; TRPV1 agonist: 92.4*; KCNH2 3.1 inh: 5.1

What do the screens show for `O=C(CCCc1c[nH]c2ccccc12)NCCc1c[nH]c2ccccc12`?
KCNH2 WT inh: 0.0; TRPV1 potentiator: -10.4; TRPV1 agonist: inconclusive; KCNH2 3.1 inh: -1.4

Results for CCOC(=O)C(=O)NCC(c1cccs1)S(=O)(=O)c1ccc(F)cc1 (stereo unspecified) ?
KCNH2 WT inh: -9.7; TRPV1 potentiator: 7.2; TRPV1 agonist: -1.6; KCNH2 3.1 inh: -137.5*

Results for O=C(CN1CCCCC1)Nc1ccccc1 ?
KCNH2 WT inh: 0.1; TRPV1 potentiator: 4.2; TRPV1 agonist: 2.0; KCNH2 3.1 inh: -1.0

How did O=C(CNC(=O)c1cccs1)c1ccc(Cl)cc1 do in these assays?
KCNH2 WT inh: -4.5; TRPV1 potentiator: -22.2; TRPV1 agonist: 22.9; KCNH2 3.1 inh: 17.8

What do the screens show for `O=C1c2cccc3c([N+](=O)[O-])ccc(c23)C(=O)N1c1ccccn1`?
KCNH2 WT inh: -21.9; KCNH2 3.1 inh: 0.4

How did S=P(N1CC1)(N1CC1)N1CC1 do in these assays?
KCNH2 WT inh: -6.9; TRPV1 potentiator: -2.1; TRPV1 agonist: 2.6; KCNH2 3.1 inh: -6.2

What do the screens show for `CCN1C[C@@H]2[C@@H]3C(=O)N(C)C(=O)[C@@H]3[C@](Cc3ccccc3)(C(=O)OC)N2C1=NCc1ccccc1`?
KCNH2 WT inh: -22.0; KCNH2 3.1 inh: -2.5

How did COc1ccc(NC(=O)CN2CCN(Cc3ccccc3)CC2)cc1 do in these assays?
KCNH2 WT inh: 1.2; TRPV1 potentiator: 1.0; TRPV1 agonist: 1.7; KCNH2 3.1 inh: -6.0

Results for O=C(CN(CC1CCCO1)C(=O)CNS(=O)(=O)c1ccccc1)NCCc1ccccc1 (stereo unspecified) ?
KCNH2 WT inh: 2.1; TRPV1 potentiator: -7.3; TRPV1 agonist: -1.0; KCNH2 3.1 inh: 7.6

How did CC(NC(=O)COC(=O)CN1C(=O)NC2(CCCC2)C1=O)c1ccc(F)cc1 (stereo unspecified) do in these assays?
KCNH2 WT inh: 3.1; KCNH2 3.1 inh: 8.9

Results for COc1ccc(C(OCC(O)CN(C)C2CCCCC2)c2ccc(OC)cc2)cc1 (stereo unspecified) ?
KCNH2 WT inh: 0.5; TRPV1 potentiator: -1.1; TRPV1 agonist: 4.1; KCNH2 3.1 inh: -44.4

Results for CN(C)CCCN(C(=O)/C=C/c1cccs1)c1nc2c(F)cccc2s1 ?
KCNH2 WT inh: -44.5; TRPV1 potentiator: 1.0; TRPV1 agonist: 7.3; KCNH2 3.1 inh: -116.6*

Results for CC(C)Cc1cc(CN2CCC(CO)(Cc3cccc(C(F)(F)F)c3)CC2)[nH]n1 ?
KCNH2 WT inh: -104.9*; TRPV1 potentiator: -5.2; TRPV1 agonist: 2.3; KCNH2 3.1 inh: -82.5*

Results for S=C1NC[C@H](Cc2ccccc2)N1CC1CCN(CCCC2CCCC2)CC1 ?
KCNH2 WT inh: -39.8; KCNH2 3.1 inh: -87.8*

Results for COc1ccc(NC2c3ccccc3C(=O)N2Cc2ccc3c(c2)OCO3)cc1 (stereo unspecified) ?
KCNH2 WT inh: 0.4; TRPV1 potentiator: 2.8; TRPV1 agonist: 102.2*; KCNH2 3.1 inh: -14.5

What do the screens show for `Clc1ccc(CNC2CCN(Cc3ccccc3)CC2)cc1`?
KCNH2 WT inh: 15.6; TRPV1 potentiator: 2.5; TRPV1 agonist: 3.1; KCNH2 3.1 inh: -26.3

What do the screens show for `CC(=O)Nc1ccc(Nc2nc(-c3ccccc3)nc3ccccc23)cc1`?
KCNH2 WT inh: 7.4; TRPV1 potentiator: 1.7; TRPV1 agonist: -1.0; KCNH2 3.1 inh: 33.5
